This note sets out measurements from PubChem BioAssay (NCATS).

Results filed as inconclusive are left out. Activity calls are given as the source filed them. Unless noted, the call rests on the fitted dose curve; in most records, active means well fitted curve in either direction with a large enough effect (not every such curve was filed as active); inconclusive means small, poorly fitted or top-dose-only effect, or another doubt; inactive means flat fitted curve, though single readings scatter. Bounds are passed on as bounds.

The target in test [1] is Lysosomal acid glucosylceramidase (Homo sapiens) (UniProt P04062). Briefly: Glucocerebrosidase-p2 (AID 348; in the data active means potency below about 10 µM; further: potency means the concentration at half of the fitted maximal effect). The note with it: purified GBA, blue fluorogenic substrate, 40 min. The method, boiled down:
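Compounds titrated from 0.6 nM upwards against 0.2 nM enzyme in pH 5.9 citric acid/KH2PO4, taurocholate, tween-20; blue fluorogenic substrate 80 uM, 40 min room temperature, stopped and read Ex 365/Em 440 for AC50.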

Test [2] is described as follows: AP1 Signaling Pathway (AID 357).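 Further: ME-180 reporter cells stimulated with EGF at its EC50 level; on the % scale 0 is the no-effect control and ±100 the full control effect.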 The conditions noted are these: ME-180 AP-1-bla reporter, EGF-induced, beta-lactamase ratio, 5 h; at 7.69 µM (top of the series) unless noted. The method, boiled down: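 Beta-lactamase reporter under AP-1 response element, ME-180 background. Stimulus: EC50 EGF. Compound exposure 5 h, 37 °C. Detection: CCF4, 2.5 h RT, 460/530 nm. Values: AC50 from titration.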

Test [3] addresses Cytochrome P450 1A2 (Homo sapiens) (UniProt P05177). Briefly: p450-cyp1a2 (AID 410; calls by dose curve; further: potency means the concentration at half of the fitted maximal effect). The conditions noted are these: recombinant CYP1A2, luciferin-ME demethylation, luminescence; series mostly up to 57 µM. The method, boiled down: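 20nM CYP1A2 with 100uM Luciferin-ME (at Km) in 100mM KPO4; compound preincubated 10 min, NADPH regeneration added, 60 min at room temperature. Luciferin quantified by luminescence after detection reagent; normalized to 57 uM furafylline.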

A short description of test [4]: NFAT Signaling Pathway (AID 444).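 Further: carbachol stimulus at about its EC50 of 1 µM final; on the % scale 0 is the no-effect control and ±100 the full control effect.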 The conditions noted are these: Jurkat NFAT-bla M1, carbachol, beta-lactamase ratio, 5 h; at 7.69 µM (top of the series) unless noted. The method, boiled down:
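Jurkat cells carrying an NFAT-driven β-lactamase reporter and co-transfected muscarinic M1 receptor were treated with compound plus carbachol (1 uM final, an EC50 level) for 5 h at 37 °C. CCF4 loading followed for 1 h at RT; 460/530 nm ratio gave %activity.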

The nature of test [5]: Stat Signaling Pathway (AID 446).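 Further: ME-180 cervical cancer cells given 40 pM IL-6 alongside compound; SIE-controlled beta-lactamase reporter measured as 460/530 nm FRET emission ratio; on the % scale 0 is the no-effect control and ±100 the full control effect.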 The note with it: ME-180 SIE beta-lactamase reporter, IL-6 stimulated, 5 h; at 7.69 µM (top of the series) unless noted. The method, boiled down: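 Screening format detects activators and inhibitors alike: ME-180 SIE-bla cells stimulated at 40 pM IL-6 for 5 hrs with compound, then dual-emission beta-lactamase read at 405 nm excitation.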
Test [6] has as its target Glucocorticoid receptor (Homo sapiens) (UniProt P04150). Description: GR-GFP Redistribution (AID 450;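 active means compounds whose dose series gives a full or clear partial fitted curve of increased nuclear translocation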; further: potency means the concentration at half of the fitted maximal effect). The note with it: U2OS GR-GFP nuclear translocation, laser cytometry, 2 h.
Test [7] has the same target. Description: GR-EFC Redistribution (AID 451; calls by dose curve; further: potency means the concentration at half of the fitted maximal effect). The conditions noted are these: CHO-K1 GR-EFC translocation, beta-gal luminescence, 2 h. The method, boiled down:
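CHO-K1 cells stably expressing nuclear-localized β-gal enzyme acceptor and GR fused C-terminally to the enzyme donor fragment; ligand-driven nuclear translocation restores β-gal by complementation. Compounds titrated up to 46 uM final, 2 h at 37 °C; luminescence read.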

Test [8] deals with Mitogen-activated protein kinase 10 (Mus musculus) (UniProt Q61831). Briefly: JNK3 AlphaScreen Assay (AID 530).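 Further: kinase came from lysate of stimulated human HepG2 cells; signal reports phosphorylation of biotinylated GST-cJun 1-79 at Ser73 with 10 µM ATP; on the % scale 0 is the no-effect control and ±100 the full control effect.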 The note with it: JNK3 lysate, c-Jun phosphorylation; series mostly up to 57.1 µM. The procedure, abridged: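 Inhibitors reduce antibody binding to phosphorylated biotin-cJun, lowering AlphaScreen luminescence. Lysates from HepG2 cells pre-activated by IL-1beta plus TNF-alpha supplied JNK3; compounds were titrated.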
A general note: Alpha assays give light when donor and acceptor beads are brought close together.

Test [9] has as its target Cytochrome P450 3A4 (Homo sapiens) (UniProt P08684). Briefly: qHTS Assay for Inhibitors and Substrates of Cytochrome P450 3A4 (AID 884; active means well fitted curve in the direction sought with a large enough effect; an effect the other way counts as inactive or inconclusive; further: potency means the concentration at half of the fitted maximal effect; nearly all actives have a fitted effect of over 50% in size). The note with it: recombinant CYP3A4, Luciferin-PPXE luminescence; series mostly up to 57.1 µM. The procedure, abridged:
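20 nM human CYP3A4 with 25 uM Luciferin-PPXE (at KM) in 200 mM KPO4, preincubated 10 min with compound; NADPH regeneration started a 60 min RT reaction. Luciferin detected by luminescence, normalized to 57 uM ketoconazole as full inhibition.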
For orientation: qHTS replaces the single test concentration by a dilution series.

Test [10] shares this target. Description: qHTS Assay for Activators of Cytochrome P450 3A4 (AID 885; active means well fitted curve in the direction sought with a large enough effect; an effect the other way counts as inactive or inconclusive; further: nearly all actives have a fitted effect of over 65% in size). The conditions noted are these: recombinant CYP3A4, Luciferin-PPXE luminescence, 60 min; series mostly up to 57.1 µM. The procedure, abridged: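 Steps: enzyme/substrate mix dispensed; compound added, 10 min RT; NADPH regeneration solution added, 60 min RT; luciferin detection buffer stops reaction; 20 min later luminescence measured.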

Test [11] is described as follows: qHTS Assay for Lipid Storage Modulators (AID 1519; calls by dose curve). The conditions noted are these: Drosophila S3 cells, BODIPY lipid droplet/cell ratio, laser cytometry, cells loaded with oleic acid; for activity change, negative = inhibition: at 57.5 µM (top of the series). The procedure, abridged: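 Cells seeded at 5,000 per well were treated with compounds over a concentration series and loaded with oleic acid (400 uM, as added). Lipid droplet fluorescence (488 nm excitation, 500-530 nm channel) was read by laser-scanning cytometry and normalized to 20 uM Triacsin C.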

Test [12] concerns the target Dual specificity protein kinase CLK4 (Homo sapiens) (UniProt Q9HAZ1). Description: qHTS Assay for Inhibitors of CDC-like Kinase 4 (ADP-Glo Assay) (AID 1771; active means well fitted curve in the direction sought with a large enough effect; an effect the other way counts as inactive or inconclusive; further: potency means the concentration at half of the fitted maximal effect; nearly all actives have a fitted effect of over 70% in size). The note with it: recombinant CLK4, ADP-Glo luminescence; series mostly up to 80 µM. The method, boiled down:
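25 nM Clk4 with 100 uM RS repeat peptide and 1 uM ATP (final) in buffer with 2 mM MgCl2, 0.5 mM EGTA, 2.5 mM DTT, 0.01% Triton X-100; 1 h at room temperature; ADP-Glo luminescence for ADP formed.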

The nature of test [13]: Primary qHTS for small molecule stabilizers of the endoplasmic reticulum resident proteome: Secreted ER Calcium Modulated Protein (SERCaMP) assay (AID 1508630; active means well fitted curve in the direction sought with a large enough effect; an effect the other way counts as inactive or inconclusive; further: on the % scale 0 is the no-effect control and ±100 the full control effect). The conditions noted are these: SH-SY5Y GLuc-SERCaMP (Gaussia luciferase released on ER calcium loss) secretion, thapsigargin, luminescence; series mostly up to 38.4 µM. The procedure, abridged:
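GLuc-SERCaMP-expressing SH-SY5Y cells, pretreated 16 h with compound, are challenged with thapsigargin to empty ER calcium stores; after 4 h, coelenterazine is added directly to the medium and luminescence is imaged.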

Test [14] concerns the target 3',5'-cyclic-AMP phosphodiesterase 4B (Homo sapiens) (UniProt Q07343). Description: qHTS Assay for Inhibitors of PDE-IV (AID 607; active means well fitted activation curve with a large enough effect in the main read-out, with a control signal flat, not every such curve was filed as active; further: % of control where 0% means no effect). The conditions noted are these: HEK293 ACTOne CNG channel cells, membrane potential fluorescence; series mostly up to 22.9 µM. The method, boiled down: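 The readout is membrane depolarisation from a cAMP-sensing CNG channel, detected with a potential dye at ex 535/em 590. Cells were HEK293-derived (endogenous PDE-IV) at 1000 cells/well, titrated up to 22.9 uM final.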

Test [15] deals with Dual specificity protein kinase CLK4 (Homo sapiens) (UniProt Q9HAZ1). Briefly: qHTS Assay for Inhibitors of CDC-like Kinase 4 (ADP-FP Assay) (AID 1795; active means well fitted curve in the direction sought with a large enough effect; an effect the other way counts as inactive or inconclusive;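 further: recombinant human CLK4 phosphorylating RS repeat peptide at 1 µM ATP; on the % scale 0 is the no-effect control and ±100 the full control effect; nearly all actives have a fitted effect of over 60% in size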). The note with it: Transcreener ADP fluorescence polarization; series mostly up to 50 µM. The method, boiled down:
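Recombinant Clk4 (6.25 nM) phosphorylated 100 uM RS repeat peptide with 1 uM ATP in 25 mM Tris pH 7.5, 10 mM MgCl2, 0.5 mM EGTA, 2.5 mM DTT, 0.01% Triton X-100 for 1 h. ADP was detected by Transcreener ADP2 competitive fluorescence polarization after 30 min at room temperature.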

The target of test [16] is Ubiquitin carboxyl-terminal hydrolase 1 (Homo sapiens) (UniProt O94782). Description: Inhibitors of USP1/UAF1: Pilot qHTS (AID 504865; active means well fitted curve in the direction sought with a large enough effect; an effect the other way counts as inactive or inconclusive;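 further: rhodamine fluorescence freed from ubiquitin-rhodamine substrate followed over time; top concentration of the series differs between compounds; on the % scale 0 is the no-effect control and ±100 the full control effect; nearly all actives have a fitted effect of over 35% in size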). The conditions noted are these: purified USP1/UAF1, Ub-rhodamine cleavage fluorescence; series mostly up to 54.9 µM. The procedure, abridged: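 USP1/UAF1 complex at 1 nM preincubated 15 min at room temperature with compound, then Ub-Rho substrate added at 150 nM final. Fluorescence (480/540 nm) read kinetically in 50 mM HEPES pH 7.8, 0.5 mM EDTA, 1 mM TCEP, 0.1 mg/ml BSA, 0.01% Tween-20.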
Ubiquitin carboxyl-terminal hydrolase 1 (Homo sapiens), sequence (O94782 whole entry, looked up): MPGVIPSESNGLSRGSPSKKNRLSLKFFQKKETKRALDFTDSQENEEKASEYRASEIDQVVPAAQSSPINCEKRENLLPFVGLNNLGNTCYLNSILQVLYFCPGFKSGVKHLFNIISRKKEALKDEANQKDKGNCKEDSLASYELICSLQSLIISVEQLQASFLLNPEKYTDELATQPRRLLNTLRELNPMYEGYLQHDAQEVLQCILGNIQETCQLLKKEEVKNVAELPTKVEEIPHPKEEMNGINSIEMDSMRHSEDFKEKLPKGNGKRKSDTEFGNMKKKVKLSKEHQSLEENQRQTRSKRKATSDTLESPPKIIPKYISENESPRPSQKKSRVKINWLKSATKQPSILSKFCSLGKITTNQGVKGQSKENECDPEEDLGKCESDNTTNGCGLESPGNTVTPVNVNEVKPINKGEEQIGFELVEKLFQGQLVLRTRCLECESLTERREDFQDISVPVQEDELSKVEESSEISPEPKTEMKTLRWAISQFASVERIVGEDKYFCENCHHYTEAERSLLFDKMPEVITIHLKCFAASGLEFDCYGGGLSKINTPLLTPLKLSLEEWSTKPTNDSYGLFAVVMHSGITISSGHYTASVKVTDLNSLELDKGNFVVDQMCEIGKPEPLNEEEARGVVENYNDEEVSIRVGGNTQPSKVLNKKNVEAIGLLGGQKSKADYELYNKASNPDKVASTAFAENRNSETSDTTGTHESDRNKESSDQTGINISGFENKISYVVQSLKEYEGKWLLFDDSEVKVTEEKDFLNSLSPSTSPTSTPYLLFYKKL

The nature of test [17]: Confirmation and Secondary Assay for Modulators of Hemoglobin Beta Chain Splicing at IVS2 654 locus (AID 910; active means well fitted curve in the direction sought with a large enough effect; an effect the other way counts as inactive or inconclusive; further: % of control where 0% means no effect). The note with it: HeLa EGFP-654 splicing reporter, GFP fluorescence, 48 h; series mostly up to 38.3 µM. The procedure, abridged:
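HeLa cells stably carrying EGFP interrupted by mutant beta-globin IVS2-654 intron (CMV-driven) were treated with compound for 2 days at 37C; corrected splicing was scored as total peak GFP intensity per well (488 nm excitation, 500-520 nm emission).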

Test [18] in a line: qHTS Assay for Identification of Small Molecule Agonists for Hypoxia Response Element Signaling Pathway (AID 914; active means well fitted activation curve with a large enough effect in the signal ratio, with a control signal flat, not every such curve was filed as active; the % refers to the signal ratio; further: % of control where 0% means no effect). The conditions noted are these: ME-180 (cervical carcinoma) HRE-bla reporter, beta-lactamase ratio, CoCl2, 17 h; activation: stronger effect = higher value. The method, boiled down:
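HRE-bla ME-180 cells with beta-lactamase reporter under hypoxia response element, compounds with EC50 CoCl2 for 17 hours at 37 C. CCF4 substrate, 460nm/530nm emission ratio gave %Activity; AC50 from titration series.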

Test [19] in a line: Confirmation and Secondary Assay for Modulators of Hemoglobin Beta Chain Splicing at IVS2 705 locus (AID 930; active means well fitted curve in the direction sought with a large enough effect; an effect the other way counts as inactive or inconclusive;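 further: HeLa cells stably expressing the EGFP-705 splicing reporter; GFP fluorescence per well restored by corrected splicing of the IVS2-705 intron in EGFP; % of control where 0% means no effect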). The note with it: HeLa EGFP-705 splicing reporter, GFP fluorescence, 48 h; series mostly up to 38.3 µM. The procedure, abridged:
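HeLa cells stably carrying EGFP interrupted by mutant beta-globin intron 2 (IVS2-705) treated 2 days at 37C with compound; 500 nM antisense PNA as control. Correct splicing read as total peak GFP intensity per well by laser-scanning cytometry.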

Setting [20] is: measured here: cell count channel max response.
Where [21] appears, read: measured here: lipid channel max response.

Lysosomal acid glucosylceramidase (Homo sapiens), sequence (P04062 whole entry, looked up): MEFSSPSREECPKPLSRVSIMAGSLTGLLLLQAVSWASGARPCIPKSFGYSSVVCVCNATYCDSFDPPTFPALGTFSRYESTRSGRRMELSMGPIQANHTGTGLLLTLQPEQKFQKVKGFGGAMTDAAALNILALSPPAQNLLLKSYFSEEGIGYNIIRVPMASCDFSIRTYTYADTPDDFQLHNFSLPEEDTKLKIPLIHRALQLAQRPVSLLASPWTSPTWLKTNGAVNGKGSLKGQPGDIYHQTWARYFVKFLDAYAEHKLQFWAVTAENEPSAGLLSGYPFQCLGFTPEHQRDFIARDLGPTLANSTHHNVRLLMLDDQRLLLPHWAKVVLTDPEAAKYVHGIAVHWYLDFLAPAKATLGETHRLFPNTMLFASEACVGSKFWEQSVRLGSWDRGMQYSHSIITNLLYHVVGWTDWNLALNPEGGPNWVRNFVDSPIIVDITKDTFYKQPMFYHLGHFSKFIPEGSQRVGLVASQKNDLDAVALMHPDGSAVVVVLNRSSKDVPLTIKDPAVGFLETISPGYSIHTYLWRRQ
3',5'-cyclic-AMP phosphodiesterase 4B (Homo sapiens), sequence (Q07343 whole entry, looked up): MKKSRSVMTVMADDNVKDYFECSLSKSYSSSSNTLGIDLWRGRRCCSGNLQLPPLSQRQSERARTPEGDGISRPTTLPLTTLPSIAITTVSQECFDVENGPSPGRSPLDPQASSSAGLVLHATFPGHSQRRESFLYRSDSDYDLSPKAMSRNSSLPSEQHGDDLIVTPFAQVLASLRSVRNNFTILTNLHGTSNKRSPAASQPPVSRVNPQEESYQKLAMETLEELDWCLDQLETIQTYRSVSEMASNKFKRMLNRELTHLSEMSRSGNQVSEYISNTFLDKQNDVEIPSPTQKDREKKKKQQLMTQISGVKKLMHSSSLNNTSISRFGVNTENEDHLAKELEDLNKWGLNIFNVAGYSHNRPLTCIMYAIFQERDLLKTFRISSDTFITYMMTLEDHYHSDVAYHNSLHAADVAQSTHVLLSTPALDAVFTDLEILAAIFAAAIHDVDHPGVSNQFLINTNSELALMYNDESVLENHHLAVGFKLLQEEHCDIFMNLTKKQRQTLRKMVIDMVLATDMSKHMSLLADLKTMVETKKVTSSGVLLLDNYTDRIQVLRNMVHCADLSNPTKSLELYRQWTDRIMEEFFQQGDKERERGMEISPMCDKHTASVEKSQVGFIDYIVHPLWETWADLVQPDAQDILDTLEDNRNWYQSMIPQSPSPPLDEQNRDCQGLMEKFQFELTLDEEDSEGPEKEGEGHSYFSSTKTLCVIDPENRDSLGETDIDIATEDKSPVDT
Glucocorticoid receptor (Homo sapiens), sequence (P04150 whole entry, looked up): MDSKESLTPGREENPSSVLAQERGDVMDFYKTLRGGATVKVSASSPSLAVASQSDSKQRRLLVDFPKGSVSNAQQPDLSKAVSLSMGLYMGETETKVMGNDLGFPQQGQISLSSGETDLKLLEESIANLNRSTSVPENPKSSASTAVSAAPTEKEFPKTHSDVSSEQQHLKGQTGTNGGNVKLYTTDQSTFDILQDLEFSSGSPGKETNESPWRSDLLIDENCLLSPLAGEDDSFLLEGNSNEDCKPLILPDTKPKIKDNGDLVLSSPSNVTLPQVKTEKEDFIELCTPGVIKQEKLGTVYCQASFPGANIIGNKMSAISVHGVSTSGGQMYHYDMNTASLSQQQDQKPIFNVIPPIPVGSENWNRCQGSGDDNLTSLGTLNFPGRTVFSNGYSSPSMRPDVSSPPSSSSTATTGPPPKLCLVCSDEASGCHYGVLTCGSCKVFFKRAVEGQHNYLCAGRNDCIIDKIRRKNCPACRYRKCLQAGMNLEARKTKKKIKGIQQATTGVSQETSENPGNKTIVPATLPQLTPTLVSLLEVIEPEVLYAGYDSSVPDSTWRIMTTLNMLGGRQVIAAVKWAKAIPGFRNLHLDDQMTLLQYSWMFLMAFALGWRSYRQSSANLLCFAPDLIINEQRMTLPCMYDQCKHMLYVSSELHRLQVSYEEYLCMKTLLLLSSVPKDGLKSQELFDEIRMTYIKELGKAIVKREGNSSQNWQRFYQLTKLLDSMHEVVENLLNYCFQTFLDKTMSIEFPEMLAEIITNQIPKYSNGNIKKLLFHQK
Cytochrome P450 1A2 (Homo sapiens), sequence (P05177 whole entry, looked up): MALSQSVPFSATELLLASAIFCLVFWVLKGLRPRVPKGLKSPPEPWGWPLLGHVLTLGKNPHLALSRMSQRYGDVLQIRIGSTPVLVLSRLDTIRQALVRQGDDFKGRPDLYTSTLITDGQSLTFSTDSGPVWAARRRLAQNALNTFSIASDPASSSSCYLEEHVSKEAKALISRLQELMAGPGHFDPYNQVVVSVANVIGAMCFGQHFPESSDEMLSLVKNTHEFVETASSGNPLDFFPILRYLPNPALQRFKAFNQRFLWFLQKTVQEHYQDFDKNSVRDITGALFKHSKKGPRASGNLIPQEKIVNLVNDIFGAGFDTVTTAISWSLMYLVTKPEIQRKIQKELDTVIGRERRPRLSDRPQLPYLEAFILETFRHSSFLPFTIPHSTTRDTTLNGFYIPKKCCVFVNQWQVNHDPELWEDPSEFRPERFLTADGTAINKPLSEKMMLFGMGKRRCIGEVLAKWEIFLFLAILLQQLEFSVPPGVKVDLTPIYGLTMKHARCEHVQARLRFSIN
Dual specificity protein kinase CLK4 (Homo sapiens), sequence (Q9HAZ1 whole entry, looked up): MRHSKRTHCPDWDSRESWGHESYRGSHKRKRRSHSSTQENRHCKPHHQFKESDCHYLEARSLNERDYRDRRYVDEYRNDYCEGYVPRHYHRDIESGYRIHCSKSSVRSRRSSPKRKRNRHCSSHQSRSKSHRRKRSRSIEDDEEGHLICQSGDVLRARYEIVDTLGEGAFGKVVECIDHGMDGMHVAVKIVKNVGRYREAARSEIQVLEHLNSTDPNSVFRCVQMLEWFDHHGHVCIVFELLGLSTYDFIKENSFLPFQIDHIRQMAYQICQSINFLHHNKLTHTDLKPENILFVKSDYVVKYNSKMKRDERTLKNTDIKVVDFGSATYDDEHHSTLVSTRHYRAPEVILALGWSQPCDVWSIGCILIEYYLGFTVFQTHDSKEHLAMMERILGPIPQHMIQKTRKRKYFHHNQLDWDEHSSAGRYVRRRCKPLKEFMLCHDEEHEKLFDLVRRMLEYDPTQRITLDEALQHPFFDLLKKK
Cytochrome P450 3A4 (Homo sapiens), sequence (P08684 whole entry, looked up): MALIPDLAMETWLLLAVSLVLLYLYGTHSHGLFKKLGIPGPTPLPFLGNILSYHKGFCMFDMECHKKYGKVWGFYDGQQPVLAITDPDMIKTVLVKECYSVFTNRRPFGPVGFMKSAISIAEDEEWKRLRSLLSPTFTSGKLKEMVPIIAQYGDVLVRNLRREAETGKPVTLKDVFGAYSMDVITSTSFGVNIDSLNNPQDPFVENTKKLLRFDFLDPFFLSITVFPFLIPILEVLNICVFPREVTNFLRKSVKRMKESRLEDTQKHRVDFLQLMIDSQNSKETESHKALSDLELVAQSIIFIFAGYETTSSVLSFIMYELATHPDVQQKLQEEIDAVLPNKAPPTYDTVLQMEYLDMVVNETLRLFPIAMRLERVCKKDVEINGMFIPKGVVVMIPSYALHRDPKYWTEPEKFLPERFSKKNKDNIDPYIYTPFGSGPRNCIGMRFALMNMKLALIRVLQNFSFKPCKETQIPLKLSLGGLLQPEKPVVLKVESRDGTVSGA

For the compound `COc1cccc(Nc2ncc3nc(C)c(=O)n(CCc4ccccc4)c3n2)c1`, the Potency was > 11.4 µM (inactive) in test [1]; 5.01 µM (active) in test [3]; > 9.22 µM (inactive) in test [6]; > 46 µM (inactive) in test [7]; 7.94 µM (active) in [9]; 7.08 µM (active) in test [12]. For the same compound, the activity change, negative = inhibition in test [2] is -17.7% (inactive); in [4], 3.56% (inactive); in test [11] it was -2.06% (inactive). Further, the activity, negative = inhibition in test [5] was -6.89% (inactive). Besides, in test [8], the compound was called inactive. Moreover, the Potency entry in test [10] and in test [13] was “inactive” each time. Besides, the max response was -10.5% in [11] (setting [20]) and -13.8% in test [11] (setting [21]).

For `O=c1cnc2cnc(N3CCOCC3)nc2n1C1CC1`, the Potency in test [1] was > 11.4 µM (inactive); in test [3], 6.31 µM (active); in test [6], > 9.22 µM (inactive); in test [7] it was > 46 µM (inactive). Besides, the activity change, negative = inhibition is 18.1% (inactive) in [2], -1.07% (inactive) in test [4] and 1.43% (inactive) in test [11]. Also, in test [5], the activity, negative = inhibition is -6.14% (inactive). The call in [8] was inactive. For the same compound, the Potency entry in test [14], in [15] and in test [13] was “inactive” each time. Moreover, the figures for the max response in test [11] (setting [20]) and in test [11] (setting [21]) were 8.4% and 8.8%, respectively.

Regarding `CN(C)C(=O)c1ccc(-c2nc(NC3CCNCC3)c3ccccc3n2)cc1`, the Potency in test [1] was > 11.4 µM (inactive); in [3], 20 µM (active); in test [6] it was > 46 µM (inactive); in test [7] it was > 46 µM (inactive). For the same compound, the figures for the activity change, negative = inhibition in [2], in test [4] and in test [11] were 7.64% (inactive), 12.4% (inactive) and 4.99% (inactive), respectively. The activity, negative = inhibition in test [5] was 11.2% (inactive). Besides, in test [8], the outcome was inactive. Also, the Potency result in test [14], in [15], in test [16] and in test [13] was “inactive” each time. Besides, the figures for the max response in test [11] (setting [20]) and in test [11] (setting [21]) were 14.8% and 18.3%, respectively.

With `COc1cccc(Nc2ncc3nc(C)c(=O)n(C)c3n2)c1`, the Potency in test [1] is > 11.4 µM (inactive); in [3] it was 1 µM (active); in [6], > 9.22 µM (inactive); in [7], > 46 µM (inactive). For the same compound, the results for the activity change, negative = inhibition in test [2], in test [4] and in [11] were -0.695% (inactive), -5.64% (inactive) and -0.403% (inactive), respectively. The activity, negative = inhibition in test [5] is -12.2% (inactive). The compound was called inactive in [8]. Moreover, the Potency entry in test [14], in [15], in [16] and in test [13] was “inactive” throughout. Moreover, the max response in test [11] (setting [20]) was determined as 5.56%; in [11] (setting [21]) it was 2.52%.

As to `Cc1cnc(CNc2ncncc2-c2ccc(C(=O)N(C)C)cc2)cn1`, the Potency is > 11.4 µM (inactive) in test [1], 20 µM (active) in test [3], > 46 µM (inactive) in test [6] and > 46 µM (inactive) in [7]. The activity change, negative = inhibition is 5.94% (inactive) in test [2], 2.85% (inactive) in test [4] and 10.8% (inactive) in [11]. The activity, negative = inhibition in [5] was 9.42% (inactive). Also, the compound was called inactive in test [8], in test [17] and in [19]. Further, the Potency result in test [14], in [10], in test [16] and in [13] was “inactive” throughout. In test [18], the activation was 0.757% (inactive). Also, the figures for the max response in test [11] (setting [20]) and in test [11] (setting [21]) were 16% and 28.5%, respectively.
